Experimental findings from PubChem BioAssay AID1347131 (National Center for Advancing Translational Sciences (NCATS), 2019) are described below.

About 2,000 (0.49%) of roughly 410,000 compounds were called active. Where a call stands in place of a potency, no number is given. Inconclusive results (about 8%) are left out. Calls come from the whole dose curve; tested in HEK293 reporter line. For the sample, actives were picked, then their nearest neighbours and some compounds at random.
Potency is the fitted concentration of half-maximal effect.

The test is described as follows: qHTS Assay for Foot and Mouth Disease Virus Antivirals: Primary Screen against the MLPCN compound library. Note: nearly all actives have a fitted effect of over 55% in size. Conditions: FMDV antiviral cell-based qHTS; series mostly up to 57.9 µM.
For `Nc1nc(COC(=O)CCC(=O)c2ccc(Cl)cc2)nc(Nc2ccccc2)n1`, the Potency result is “inactive”. As to `COc1ccc(CC(=O)N(Cc2ccccc2)c2ccc(C)cc2)cc1OC`, the Potency entry is “inactive”.

Regarding `COc1ccc(C(C)(O)c2nc(-c3ccc(S(C)(=O)=O)cc3)cs2)cc1` (configuration not stated), the Potency entry was “inactive”. With `CCc1cccc(C)c1NC(=O)c1cc2ccccc2o1` the entry was “inactive”. With `CNc1nc(-c2ccc3c(c2)CCN3S(=O)(=O)c2ccccc2)c(C)s1` the entry was “inactive”; with `COc1ccc(-c2csc(N3C(=O)CNC3=S)n2)cc1`, 10 µM (active). With `Cc1ccc(S(=O)(=O)Nc2nc(C)c(C)s2)cc1` the entry was “inactive”. Take `O=C1c2cccnc2Oc2ccc(Cl)cc2N1Cc1ccc(F)cc1`: the Potency entry is “inactive”. In the case of `Cc1ccccc1-c1ccnc2c(-c3ccc(F)cc3)c(C)nn12`, the Potency was 28.2 µM (active).

`CC(=O)Nc1ccc(S(=O)(=O)c2ccc([N+](=O)[O-])cc2)cc1`: the Potency result is “inactive”. As for `Cc1cc(C)nc(NS(=O)(=O)c2ccc(-n3cccc3)cc2)n1`, the Potency entry is “inactive”. Consider `COc1ccccc1NS(=O)(=O)c1cccc(C(=O)N/N=C/c2ccc(N3CCOCC3)cc2)c1`, for which the Potency entry was “inactive”.

Turning to `NC(=O)c1ccc(N2CCN(c3ccc(O)cc3)CC2)c([N+](=O)[O-])c1`, the Potency entry is “inactive”.

Turning to `CCOC(=O)c1cc(C)n(CC2CCC(C(=O)Nc3ccc(OC)cc3)CC2)c1C` (configuration not stated), the Potency result was “inactive”.

On to `COc1ccccc1N1CCN(Cc2cc(=O)oc3cc(C)ccc23)CC1`, for which the Potency result was “inactive”. With `Cc1ccc(C)c(N2CCN(C(=O)c3ccc(N4CCCC4=O)cc3)CC2)c1` the entry was “inactive”. `Cc1nn2c(=O)cc(COC(=O)c3ccc(C(C)(C)C)cc3)nc2s1`: the Potency entry is “inactive”. With `O=C(Nc1ccc2nc(SCCOc3ccccc3)sc2c1)c1cccs1` the entry was “inactive”; with `COc1ccc2[nH]cc(CCNc3ncncc3-c3ccoc3)c2c1`, 22.4 µM (active). With `COc1cc(/C=C(\C#N)c2ccccn2)ccc1OCC(=O)Nc1cccc(C(F)(F)F)c1` the entry was “inactive”. Regarding `O=C(COC(=O)c1ccco1)Nc1ccc2[nH]c(=O)[nH]c2c1`, the Potency result was “inactive”. With `COc1ccc(C(C)=O)cc1COC(=O)CNC(=O)c1ccccc1F` the entry was “inactive”.

Turning to `O=C(CCCCn1c(=O)c2ccccc2n(CC(=O)Nc2cccc(F)c2)c1=O)NCc1ccccc1Cl`, the Potency entry was “inactive”. Turning to `Cc1cc2nc(-c3ccc[nH]c3=O)[nH]c2cc1C`, the Potency was 12.6 µM (active).

As to `Brc1ccccc1CN1CCN(Cc2c[nH]c3ccccc23)CC1`, the Potency entry was “inactive”. With `CC(C)(C)n1ncc2c(=O)n(CC(=O)NCc3ccccc3)cnc21` the figure was 20 µM (active). Take `CCc1nc(SCc2cccnc2)c2c(=O)n(C)c(=O)n(C)c2n1`: the Potency entry was “inactive”. With `Cc1ccc2[nH]c(CSc3nnc(NC(=O)c4ccccc4F)s3)cc(=O)c2c1` the entry was “inactive”; with `Cc1ccc(-c2nc(C)c(C(=O)O)s2)cc1`, 25.1 µM (active). With `COc1ccc(NS(=O)(=O)c2ccc(-n3cccn3)cc2)cc1OC` the entry was “inactive”; with `O=C(NCCc1ccc(F)cc1)C(=O)NCC(c1cccs1)S(=O)(=O)c1ccccc1` (configuration not stated), “inactive”; with `O=C(c1ccc(=O)n(Cc2ccccc2)n1)N1CCN(C/C=C/c2ccccc2)CC1`, 15.8 µM (active). With `CC(C)CN1CCN(C(=O)COC(=O)c2ccc(S(C)(=O)=O)c([N+](=O)[O-])c2)CC1` the entry was “inactive”. Consider `CCOC(=O)c1ccccc1NC(=O)CN1CCC(n2nnc3cc(C(F)(F)F)ccc32)CC1`, for which the Potency result was “inactive”. Consider `CCc1nc(SCC(=O)N2CCN(c3ccccc3)CC2)c2oc3ccccc3c2n1`, for which the Potency is 25.1 µM (active). With `CC(C)Oc1ccc(C(=O)Nc2ccc3oc(-c4ccncc4)nc3c2)cc1` the entry was “inactive”; with `Cc1ccn2c(/C=N/OCc3cccc(F)c3)c(-c3ccc(Cl)cc3)nc2c1`, “inactive”; with `COC(CNC(=O)C1CCN(S(=O)(=O)c2cccc3nsnc23)CC1)OC`, “inactive”. With `O=C(Cc1ccccc1)NCC(=O)OCc1ccccc1F` the entry was “inactive”. As to `Cc1ncsc1CCC(=O)N1CCCC(c2nc(-c3ccncc3)ncc2-c2ccccc2)C1` (configuration not stated), the Potency result is “inactive”. As to `O=C(N/N=C/c1cccc([N+](=O)[O-])c1)c1ccc(CN2CCOCC2)cc1`, the Potency entry was “inactive”. With `Cc1ccc(N2C(=O)CC(N3CCN/C3=C3\CC/C(=C\c4ccccc4)C3=O)C2=O)cc1` (configuration not stated) the entry was “inactive”; with `O=C(/C=C/Nc1ccccc1)c1ccccc1`, 7.94 µM (active); with `COc1cc(NC(=O)Nc2cccc(Cl)c2)c(C(=O)O)cc1OC`, “inactive”. With `COc1ccc2c(CC(=O)Nc3ccccc3N3CCOCC3)coc2c1` the entry was “inactive”; with `C/C(=N\NC(=O)c1cc(-c2cccs2)nc2ccccc12)c1ccccn1`, “inactive”.

As for `Cc1ccc(S(=O)(=O)N(C)CCCC(=O)Nc2ccncc2)cc1`, the Potency result is “inactive”.

With `Nc1ccc(-c2ccc(N)cc2C(F)(F)F)c(C(F)(F)F)c1`, the Potency result was “inactive”. Consider `CN(C)/C=C/C(=O)c1cccc(Oc2ncccn2)c1`, for which the Potency result was “inactive”. `O=C(c1cc2ccc3cccnc3c2[nH]1)N1CCN(c2cccc(Cl)c2)CC1`: the Potency entry is “inactive”. With `C(=N\Nc1ccc2ccccc2n1)/c1ccc2c(c1)OCCO2` the entry was “inactive”; with `Cc1ccc(-n2ncc3c(NC4CCCCC4)ncnc32)cc1`, 20 µM (active); with `CCCCCc1nnc(NC(=O)c2cccc(S(=O)(=O)N3CCOCC3)c2)s1`, “inactive”. With `COc1cccc(-n2cnc3scc(-c4cccs4)c3c2=O)c1` the entry was “inactive”.

On to `Cc1ccc(OC(=O)Cn2c(C(F)(F)F)nc3ccccc32)cc1`, for which the Potency result was “inactive”. Take `O=C(COc1ccc(Oc2ccccc2)cc1)NCc1cn2ccccc2n1`: the Potency entry was “inactive”. As for `O=C1/C(=C\c2ccccc2)C[C@@]2(O)[C@H]3Cc4ccc(O)c5c4[C@@]2(CCN3CC2CC2)[C@H]1O5`, the Potency is 10 µM (active). With `COc1ccc(CCNc2nc(-c3ccc(OC)c(OC)c3)cc(C(F)(F)F)n2)cc1OC`, the Potency entry is “inactive”. With `CCN1CCN(C(=O)c2ccc(NS(=O)(=O)c3ccccc3)cc2)CC1` the entry was “inactive”; with `COc1cc(CNc2ncnc3c2ncn3[C@H]2CN(Cc3ccc(F)cc3)C[C@@H](CO)O2)cc(OC)c1OC`, “inactive”. With `CO/N=C\c1cc(C(=O)c2ccc(Cl)cc2Cl)cn1C` the entry was “inactive”; with `N#C/C(=C/c1ccc(N2CCOCC2)o1)c1nc2ccccc2[nH]1`, 8.91 µM (active).

Take `CC1CN(S(=O)(=O)c2ccc(C(=O)Nc3ccccc3F)cc2)CC(C)O1` (configuration not stated): the Potency entry was “inactive”. With `CCCS(=O)(=O)c1cscc1NC(=O)c1c(-c2c(F)cccc2Cl)noc1C` the entry was “inactive”; with `O=C(CCCOc1ccc(Cl)cc1)NCC1CCCO1` (configuration not stated), “inactive”; with `CC(=O)c1ccc(NC(=O)c2noc3c2CCC3)cc1`, 20 µM (active).

As for `O=C(/C=C/c1cccs1)N1CCC2(CC1)Oc1ccc(Cl)cc1C(=O)C21CC(c2cccnc2)=NO1` (configuration not stated), the Potency entry was “inactive”.

For the compound `Cc1cc(C)cc(NC(=O)c2ccc3c(c2)nnn3C2CCCC2)c1`, the Potency result was “inactive”. With `O=C(NCCCCc1ccccc1)NC[C@@H]1CC[C@@H](Cc2ccc(-c3ccccc3)cc2)O1` the entry was “inactive”; with `O=C(C1=C[C@H](c2ccc3c(c2)OCO3)C[C@H](OCc2ccc(CO)cc2)O1)N1CCN(Cc2ccc3c(c2)OCO3)CC1`, “inactive”; with `Cn1c(=O)n(C)c2cc(C(=O)Nc3ccc4c(c3)OCO4)ccc21`, “inactive”. With `CCN(CCCNC(=O)CC(C(=O)N1CCc2ccccc21)n1ccnc1)c1cccc(C)c1` (configuration not stated), the Potency entry was “inactive”. With `O=C(NC(=S)Nc1ccc2c(c1)OCO2)c1ccc(Cl)cc1` the entry was “inactive”; with `Fc1ccc(-c2noc(-c3ccc4c(c3)CCO4)n2)cc1`, 12.6 µM (active). For the compound `Nc1cc(C(=O)OCC(=O)NCCNC(=O)COC(=O)c2ccc(Cl)c(N)c2)ccc1Cl`, the Potency entry was “inactive”. With `CC(Sc1nc2ccccc2c(=O)n1CC1CCCO1)C(=O)N(C)c1ccccc1` (configuration not stated) the entry was “inactive”; with `CC1CC(=O)N(c2ccc(NCCc3ccc(O)cc3)c([N+](=O)[O-])c2)C1=O` (configuration not stated), 25.1 µM (active); with `O=C(Nc1ccccc1)N1CCCN(c2ccc(C(F)(F)F)cn2)CC1`, “inactive”.

For the compound `N#Cc1ccccc1Sc1ccccc1C(=O)OCC(=O)NC12CC3CC(CC(C3)C1)C2`, the Potency entry was “inactive”. With `C=CCN(c1ccc(C(=O)Nc2cccc(C)c2)cc1)S(C)(=O)=O` the entry was “inactive”.

`Cc1cc(C(=O)CSc2nc3ccccc3[nH]2)c(C)n1Cc1ccco1`: the Potency is 11.2 µM (active). With `CCCCCn1c(CCCNC(=O)c2cccc(C)c2)nc2ccccc21` the entry was “inactive”.

Regarding `CC(C)(C)n1ncc2c(=O)n(CC(=O)Nc3ccc(Cl)cc3)cnc21`, the Potency result is “inactive”.

As for `CCOC(=O)c1cc(C)n(CC2CCC(C(=O)Nc3ccc(C(=O)OC)cc3)CC2)c1C` (configuration not stated), the Potency result is “inactive”. For the compound `Cc1ccccc1OCc1n(CC(=O)OC2CC(C)CCC2C(C)C)c2ccccc2[n+]1C` (configuration not stated), the Potency is 17.8 µM (active). Consider `Nc1cccc2c1C(=O)N(CCOc1ccccc1F)C2=O`, for which the Potency was 15.8 µM (active).

On to `CC(=O)Nc1ccc(S(=O)(=O)N(C)CC(=O)Nc2ccc(Br)cc2F)cc1`, for which the Potency entry is “inactive”.

Turning to `CC(C)c1ccc(NC(=O)c2cc(S(=O)(=O)N(C)C3CCCCC3)ccc2F)cc1`, the Potency result was “inactive”.

On to `CCOc1ccc(NC(=O)N(Cc2ccc(CC)cc2)Cc2cn[nH]c2-c2ccc(OC)cc2)cc1`, for which the Potency entry was “inactive”. Turning to `CCCc1nn2cc(-c3ccc(C)c(C)c3)nc2s1`, the Potency was 14.1 µM (active).

Turning to `CCOC(=O)[C@H]1[C@H]2COc3ccccc3[C@@H]2N2C(=O)c3ccc(Cl)cc3NC(=O)[C@@]12C`, the Potency result is “inactive”. Regarding `CCOC(=O)CNC(=O)CSc1nnc(NC(=O)c2ccc(C)cc2)s1`, the Potency was 12.6 µM (active). With `[N-]=[N+]=CC(=O)C(Cc1ccccc1)N1C(=O)c2ccccc2C1=O` (configuration not stated) the entry was “inactive”; with `O=C(Nc1ccc(NC(=O)c2cc3ccccc3o2)cc1)c1ccc2c(c1)OCCO2`, “inactive”. With `COc1cc(-c2cc(NC=O)c3ncc(-c4cccc(C(F)(F)F)c4)n3c2)cc(OC)c1OC` the entry was “inactive”; with `COc1ccc(CN(C(=O)c2oc3cc(C)ccc3c2C)C2CCS(=O)(=O)C2)cc1OC` (configuration not stated), “inactive”; with `O=P(c1ccccc1)(c1ccccc1)c1nc(-c2ccccc2)oc1NCc1ccccc1`, “inactive”.
